# HP1b binding inh = inhibitors of HP1-beta chromodomain binding to methylated histone tails; Potency, µM (series often up to 114 µM), for inactives: top-dose activity change, negative = inhibition, hits mostly inhibitors; actives 0.56% (n = 390,000); P83916; AlphaScreen HP1-beta / biotin-H3K9me3 peptide binding; AID 540317; note: nearly all actives have a fitted effect of over 70% in size
#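 HP1-beta protein (50 nM final) preincubated 30 min at room temperature with biotinylated H3(1-18)K9me3 peptide (50 nM) in PBS pH 7.4, 0.01% Tween-20, then compound added for 30 min. AlphaScreen streptavidin donor/nickel chelate acceptor beads (10 ug/mL final), 30 min dark, luminescence read.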
# ALOX12 inh = ALOX12 (human) lipoxygenase inhibition. P18054. purified 12hLO, xylenol orange hydroperoxide absorbance. Potency, µM (series often up to 108 µM), for the others: at the highest dose activity change, negative = inhibition, actives largely listed as inhibitors. actives 1.1% (n = 580,000); note: % is set by controls: 0 for no effect and ±100 for the full control effect
#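 Hydroperoxide product was detected by ferrous iron/xylenol orange as the 573 to 405 nm absorbance ratio. Arachidonic acid at 40 uM (final) was turned over for 30 min at room temperature by 150 nM human 12hLO, pH 7.0 Hepes buffer, after 15 min compound preincubation.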
# Sfp inh = blocks B. subtilis Sfp PPTase activity; actives 3.5% (n = 310,000); Potency, µM, for inactives: largest response in the series, negative = inhibition, usual class: inhibitors; Biochemical Sfp PPTase activity, qHTS; Q9F4F7;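 note: the enzyme is Sfp with the accession as filed and its product quenches rhodamine fluorescence; 0% = enzyme reaction without inhibitor and -100% = no enzyme wells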
#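 After 15 min at room temperature with compound, 15 nM Sfp received 5 uM rhodamine-CoA plus 12.5 uM BHQ-2-ybbR (50 mM Hepes pH 7.6, 10 mM MgCl2). Rate came from the fluorescence difference over 30 min, ex 525/em 598 nm.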
# JMJD2A Tudor = JMJD2A Tudor domain (human) inhibition; AlphaScreen JMJD2A-Tudor / H3K4me3 peptide binding; O75164; actives 4.4% (n = 390,000); Potency, µM (series often up to 114 µM), inactives show top-dose activity change, negative = inhibition, usual class: inhibitors; note: % is set by controls: 0 for no effect and ±100 for the full control effect; nearly all actives have a fitted effect of over 50% in size
# G9a block = G9a (human) methyltransferase inhibition; Q96KQ7; G9a H3K9 monomethylation, AlphaScreen, 2 h; Potency, µM (top dose mostly 102 µM), for inactives: at the top dose activity, negative = inhibition, most hits filed as inhibitors; actives 8.8% (n = 350,000); AID 504332; note: % is set by controls: 0 for no effect and ±100 for the full control effect; nearly all actives have a fitted effect of over 75% in size
#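 Compounds were preincubated with 20 nM G9a for 15 min, after which biotinylated H3K9 peptide (500 nM) and SAM (20 uM) started a 2 h room-temperature reaction. Monomethylated product was quantified by antibody-based AlphaScreen chemiluminescence.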
# BAZ2B inh = BAZ2B (human) inhibition | Q9UIF8 | AlphaScreen BAZ2B-H3K14Ac peptide displacement | Potency, µM (highest dose often 114 µM), for inactives: top-dose activity change, negative = inhibition, hits mostly inhibitors | actives 4.4% (n = 360,000); note: % is set by controls: 0 for no effect and ±100 for the full control effect; nearly all actives have a fitted effect of over 60% in size
#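 BAZ2B (50 nM) with biotin-H3(5-23)K14Ac peptide (50 nM) in PBS pH 7.4, 0.01% Tween-20, preformed 30 min, then compound 30 min at room temperature; top concentration 110uM. AlphaScreen streptavidin donor/nickel chelate acceptor beads (10 ug/mL final), 20 min dark, signal read.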
# Active calls of the source: *; ? = inconclusive; . = no result given; ! = a repeat was not active; [ ] = remark or other dose. In the library only some 8.7% were active in any assay of this set; here they are far more common. Calls come from the whole dose curve; as a rule, active = well fitted curve in the direction sought with a large enough effect; inconclusive = small, poorly fitted or top-dose-only effect, or another doubt; inactive = no such curve, though single readings can be large; an effect the other way counts as inactive or inconclusive. Potency is the fitted concentration of half-maximal effect.
SMILES,HP1b binding inh,ALOX12 inh,Sfp inh,JMJD2A Tudor,G9a block,BAZ2B inh
COc1ccc(N2CCN(C(=O)COC(=O)CNC(=O)c3ccc(C)cc3)CC2)cc1,6.3%,2.5%,.,-16.4%,39.8µM*,0.4%
COc1ccc(C(=O)Nc2nc3ccccc3s2)cc1OC,33.8%,-11.9%,?,-15.4%,.,3.3%
CC(=O)NC(c1ccco1)c1ccc2cccnc2c1O (stereo unspecified),24.3%,.,10.1%,56.2µM*,-8.2%,20µM*
COc1ccc(CNC(=O)c2scnc2C)cc1,.,0.3%,.,.,.,.
CC(C)C(=O)N1CCCC(Cc2nc(C3CCOCC3)no2)C1 (stereo unspecified),.,7.4%,.,.,.,.
Cc1c(C(=O)Nc2cccc(C#N)c2)sc2nc3n(c(=O)c12)CCCCC3,35.7%,12.3%,.,-11.5%,?,50.1µM*
CCN1CCN(C(c2cc3cc4c(cc3[nH]c2=O)OCO4)c2nnnn2C(C)(C)CC)CC1 (stereo unspecified),10.1%,?,-6.5%,-20.5%,-37.3%[59 µM],-2.7%
COc1ccc(-c2cnc(C)o2)cc1S(=O)(=O)Nc1c(C)cc(C)cc1C,15.3%,?,.,?,4.1%[59 µM],?
CC(=O)Nc1ccc(OCCS(C)(=O)=O)cc1,.,3.9%,.,.,.,.
CCn1ccnc1CN1CCc2c([nH]c3ccccc23)C1C1CCCCC1 (stereo unspecified),-15.5%,-0.8%,-10.1%,14.1µM*,44.7µM*,35.5µM*
COc1ccc(C(=O)N/N=C(\Cc2ncc[nH]2)c2ccccc2)cc1,36.3%,6.5%,16.0%,-21.8%,2.4%,?
COc1cccc(C(CNc2ccc(S(=O)(=O)N3CCN(C)CC3)cc2[N+](=O)[O-])N(C)C)c1 (stereo unspecified),-21.7%,?,.,?,50.1µM*,?
CCC1Nc2ncnc(N3CCCCC3)c2N(Cc2ccc(Cl)cc2)C1=O (stereo unspecified),56.0%,?,.,?,.,.
CC(C)c1ccc(S(=O)(=O)N2CCN(CC(=O)Nc3ccc(Cl)cc3F)CC2)cc1,38.4%,227.0%,.,-10.1%,-9.8%[12.7 µM],11.6%
COC(=O)[C@H](Cc1ccccc1)NC1CCN(c2cccc(NC(=O)CC3CCCC3)c2)CC1,.,6.3%,.,.,.,.
OCc1ccc(CN2C[C@H](O)C[C@H]2c2nc(-c3ccc(F)cc3)no2)o1,.,25.1µM*,.,.,.,.
Cc1c(C)n(C)c2ccc(C(=O)NCc3cccs3)cc12,-6.8%,-3.0%,3.1%,?,50.1µM*,?
O=C(N/N=C/c1ccccc1O)c1ccncc1,25.0%,-5.6%,38.5%,50.1µM*,32.9%[59 µM],35.5µM*
CCN1CCc2c(sc(NC(=O)Cc3ccccc3)c2C(N)=O)C1,7.5%,-0.2%,3.8%,-9.9%,.,33.1%
COc1ccc(/C=N/n2cnc3c([nH]c4ccc(F)cc43)c2=O)cc1CN1CCCC1,?,28.9%,-0.7%,-8.4%,39.8µM*,-0.8%
O=C(CCC1CCCC1)Nc1cccc(-c2nnc3n2CCCC3)c1,.,37.8%,.,.,.,.
COc1ccc(C2C(C(=O)c3cccs3)=C(O)C(=O)N2c2nncs2)cc1 (stereo unspecified),-0.2%,?,-28.2%,?,44.7µM*,?
O=C(Nc1ccc([C@@H](O)[C@H]2COCC(=O)N2Cc2ccc(C(F)(F)F)cc2)cc1)c1ccco1,.,29.2%,.,.,.,.
O=C(CNCC1CCCO1)N1CCN(S(=O)(=O)c2ccc3ccccc3c2)CC1 (stereo unspecified),-34.6%,0.0%,-10.7%,7.94µM*,?,56.2µM*
COC(=O)CN1C(=S)N(c2ccc(F)cc2)C(=O)C1CC(=O)Nc1ccc(F)cc1 (stereo unspecified),-19.1%,?,4.3%,-16.9%,-45.4%[59 µM],-12.9%
CSc1nnc(-c2ccco2)c(-c2ccco2)n1,?,22.4µM*,10µM*,-6.9%[11.4 µM],?,20µM*
COc1ccc(C(=O)NC(=S)NNC(=O)Cc2cccs2)cc1,3.9%,?,12.1%,?,11.2µM*,-4.2%
O=C(Nc1ccc(C(=O)O)cc1)/C(=C\c1ccco1)NC(=O)c1ccccc1,28.6%,0.0%,20µM*,-13.3%,.,-26.4%
O=C(Nc1ccc(Cl)c(C(F)(F)F)c1)c1c(-c2ccccc2)nc2n1CCS2(=O)=O,.,-13.5%,.,.,.,.
Cn1c(N2CCN(c3ccccn3)CC2)nc2c1c(=O)n(Cc1ccc(Cl)cc1)c(=O)n2C,-10.8%,0.0%,-6.4%,?,39.8µM*,?

# Screens: PubChem, National Center for Advancing Translational Sciences (NCATS)
